Measurements reported in PubChem BioAssay (EPA / NIEHS).
Calls of active or inactive are those of the source. Rule for the calls: active = hit-call score of the fitted dose curve at least 0.9, where 1 is the maximum; inactive = score below 0.9.

Legend:
[1] = molecular target: Transcription factor E2F1 (Homo sapiens) (UniProt Q01094); test: ATG_E2F_CIS: Attagene CIS-FACTORIAL HepG2 Assay for human E2F Transcription Factor 1 (AID 2282935); conditions: HepG2 Attagene cis-reporter, E2F reporter RNA transcripts; actives raise or lower the signal
Transcription factor E2F1 (Homo sapiens), sequence (Q01094 whole entry, looked up): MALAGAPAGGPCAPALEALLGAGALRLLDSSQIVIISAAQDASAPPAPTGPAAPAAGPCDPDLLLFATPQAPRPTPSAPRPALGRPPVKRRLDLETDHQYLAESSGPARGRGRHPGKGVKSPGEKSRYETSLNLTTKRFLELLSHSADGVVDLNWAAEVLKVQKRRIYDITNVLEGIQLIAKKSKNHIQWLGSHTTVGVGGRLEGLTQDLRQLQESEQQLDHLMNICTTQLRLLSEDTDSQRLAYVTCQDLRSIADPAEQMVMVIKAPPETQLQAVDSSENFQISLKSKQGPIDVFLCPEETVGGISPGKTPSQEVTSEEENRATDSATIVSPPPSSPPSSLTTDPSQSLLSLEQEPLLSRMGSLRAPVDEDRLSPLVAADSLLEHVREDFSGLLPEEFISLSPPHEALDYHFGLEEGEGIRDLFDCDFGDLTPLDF
How it was run: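 Total RNA from 24 h-treated, reporter-transfected HepG2 cells undergoes DNase I treatment, oligo(dT) reverse transcription, PCR and 6-FAM primer extension before capillary electrophoresis.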

[2] = ATG_E_Box_CIS: Attagene CIS-FACTORIAL HepG2 Assay for human Enhancer Box (E-box) (AID 2282936); conditions: HepG2 E-box cis-reporter transcription, actives raise or lower the signal
How it was run: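 DMSO served as negative control and baseline for bidirectional fitting. Human hepatoma HepG2 cells, transiently transfected with cis-reporter constructs, were dosed 24 h; reporter mRNA read by RT-PCR and capillary electrophoresis.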

[3] = ATG_M_61_CIS: Attagene CIS-FACTORIAL HepG2 Assay for M61 Transcription Factor (Internal Marker) (AID 2282937); conditions: HepG2 Attagene CIS-FACTORIAL M61 internal marker reporter; actives raise or lower the signal
How it was run: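 Multiplexed reporter mRNA assay, HepG2 human hepatoma cells, 24 h treatment. Signal: FAM-labelled, HpaI-digested RT-PCR fragments by CE. Fit: bidirectional, baseline DMSO.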

[4] = ATG_EGR_CIS: Attagene CIS-FACTORIAL HepG2 Assay for human Early Growth Response 1 (EGR1) (AID 2282938); conditions: HepG2 Attagene CIS-FACTORIAL EGR reporter mRNA; actives raise or lower the signal
How it was run: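 Multiplexed cis-reporter system in human hepatoma HepG2 cells, transiently transfected. Cells are dosed for 24 h; reporter transcripts are amplified, fluorescently tagged and sized by capillary electrophoresis, with DMSO as negative control.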

[5] = ATG_M_19_CIS: Attagene CIS-FACTORIAL HepG2 Assay for M19 Transcription Factor (Internal Marker) (AID 2282939); conditions: HepG2 Attagene CIS-FACTORIAL M19 internal marker reporter; actives raise or lower the signal
How it was run: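 Chemical-treated HepG2 (24 h) with MRTU constructs; reporter transcripts detected by fluorescent RT-PCR fragment analysis on capillary electrophoresis. Internal background marker, DMSO as baseline.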

[6] = ATG_ERE_CIS: Attagene CIS-FACTORIAL HepG2 Assay for Estrogen Response Element (ERE) (AID 2282940); conditions: HepG2 ERE cis-reporter, Attagene RNA transcript; actives raise or lower the signal
How it was run: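 Human liver cells (HepG2) bearing transiently transfected, promoter-regulated reporter units were exposed 24 h. Reporter mRNA induction was detected by capillary electrophoresis of labelled RT-PCR products and fitted bidirectionally to DMSO.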

[7] = ATG_Ets_CIS: Attagene CIS-FACTORIAL HepG2 Assay for human Erythroblast Transformation Specific (ETS) (AID 2282941); conditions: HepG2 ETS cis-reporter transcription, actives raise or lower the signal
How it was run: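 HepG2 cells transiently transfected with cis-promoter reporter transcription units were dosed for 24 h; reporter mRNA was measured by RT-PCR, 6-FAM primer extension, HpaI digestion and capillary electrophoresis, with bidirectional fitting against DMSO baseline.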

[8] = molecular target: Hepatocyte nuclear factor 3-beta (Homo sapiens) (UniProt Q9Y261); test: ATG_FoxA2_CIS: Attagene CIS-FACTORIAL HepG2 Assay for human Forkhead box A2 (FOXA2) (AID 2282942); conditions: HepG2 cis-reporter transcription factor activity, 24 h; actives raise or lower the signal
Hepatocyte nuclear factor 3-beta (Homo sapiens), sequence (Q9Y261 whole entry, looked up): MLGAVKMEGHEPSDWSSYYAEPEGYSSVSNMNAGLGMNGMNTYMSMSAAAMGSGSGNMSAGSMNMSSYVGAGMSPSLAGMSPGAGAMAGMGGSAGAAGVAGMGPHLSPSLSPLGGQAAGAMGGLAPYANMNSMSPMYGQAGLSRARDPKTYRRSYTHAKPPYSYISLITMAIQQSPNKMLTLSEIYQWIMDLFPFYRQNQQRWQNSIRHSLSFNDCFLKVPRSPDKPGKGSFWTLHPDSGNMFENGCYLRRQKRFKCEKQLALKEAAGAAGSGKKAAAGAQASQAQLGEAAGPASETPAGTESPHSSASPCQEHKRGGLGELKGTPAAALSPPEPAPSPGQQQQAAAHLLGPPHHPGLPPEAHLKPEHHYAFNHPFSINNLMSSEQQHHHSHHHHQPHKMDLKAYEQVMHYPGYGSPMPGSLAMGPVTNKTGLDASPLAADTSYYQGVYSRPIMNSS
How it was run: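 Multiplexed cis-element reporter assay in transiently transfected HepG2. Twenty-four hours post-dosing, RNA was reverse-transcribed, amplified, FAM-labelled, HpaI-digested and separated by CE. Activity gain or loss relative to DMSO.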

[9] = ATG_FoxO_CIS: Attagene CIS-FACTORIAL HepG2 Assay for human Forkhead box O (FoxO) (AID 2282943); conditions: HepG2 Attagene cis-reporter, FoxO element, mRNA; actives raise or lower the signal
How it was run: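 Human hepatoma HepG2 cells carry transiently introduced reporter transcription units controlled by cis promoter elements. Chemical treatment lasted 24 h, and mRNA signal was compared with DMSO.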

[10] = ATG_GATA_CIS: Attagene CIS-FACTORIAL HepG2 Assay for human GATA Binding Protein (AID 2282944); conditions: HepG2 GATA cis-element reporter, Attagene multiplex mRNA; actives raise or lower the signal
How it was run: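 Transfected cis-reporter HepG2 cells were treated with chemicals for 24 hours. Total RNA was then converted to cDNA, amplified with reporter-specific primers and analysed by fluorescent capillary electrophoresis, using DMSO-treated wells as baseline.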

Measured: AC50

O=S(=O)(O)CCCN1CCOCC1
inactive: all assays above

[O-]/[N+](=N\O)c1ccccc1
active: [6] 27.7 µM
inactive: all other assays above

CN(C)C(=O)Nc1ccccc1
inactive: all assays above

O=C(C=Cc1ccccc1)OCCCc1ccccc1
active: [6] 29.7 µM
inactive: all other assays above

CC(=O)c1ccc2ccccc2c1
inactive: all assays above

N#CCCCC(C#N)CCC#N (stereo not given)
inactive: all assays above

C=CCOC(=O)/C=C\C(=O)OCC=C
active: [4] 34.3 µM | [7] 13.2 µM | [9] 101 µM
inactive: all other assays above

COC(=O)C(C)Oc1ccc(Oc2ncc(C(F)(F)F)cc2Cl)cc1 (stereo not given)
active: [2] 180 µM | [4] 76.1 µM
inactive: all other assays above

Brc1cc(Br)cc(Br)c1
inactive: all assays above

CCO[Si](CCC#N)(OCC)OCC
inactive: all assays above

CC1=CCC(C(C)(C)O)CC1 (stereo not given)
inactive: all assays above

C=CCCCCCCCCC(=O)OCC
inactive: all assays above

CCCCCCCCCCCCCC(=O)OCC
inactive: all assays above

CCCCCC1C(=O)CCC1CC(=O)OC (stereo not given)
inactive: all assays above

NC(=O)c1cnccn1
inactive: all assays above

CC(=O)c1cccnc1
inactive: all assays above

CC(CO)(CO)[N+](=O)[O-]
inactive: all assays above

C=C/C(C)=C/C/C=C(\C)CCC=C(C)C
active: [6] 56.8 µM
inactive: all other assays above

c1ccc2c(c1)-c1ccc3ccc4cccc5cc-2c1c3c45
active: [6] 0.374 µM | [8] 0.381 µM
inactive: all other assays above

C=C(C)C(=O)OCCN(C)C
inactive: all assays above

CCCCCCCCCCO[C@@H]1O[C@H](CO)[C@@H](O)[C@H](O)[C@H]1O
inactive: all assays above

CCCCCCCCOS(=O)(=O)O
active: [6] 135 µM
inactive: all other assays above

NC(=O)NC(N)=O
inactive: all assays above

CC(C)(O)CCc1ccccc1
inactive: all assays above

CCCCCCCC1CCCC1=O (stereo not given)
inactive: all assays above
